Several values for one entry are separate records, joined by “and”; a condition that tells them apart may be missing. Equal values may be shown once. Hit rate of the full screen: of about 200,000 compounds, about 18,000 (9%) were called active. The sample holds actives, similar compounds and a random draw of the others, so the mix is not that of the screen. No stated cut-off is given here; in the data, active means inhibition above about 50%; inactive means the rest. Some compounds were tested as several samples or in several runs, with calls that do not always agree.
Assay: Leishmania major promastigote growth inhibition, primary screen (AID 1063);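 further: promastigotes grown with compound for 44 hours at 28 °C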
Settings: Leishmania major promastigotes, resazurin fluorescence viability; at 10 µM; stronger effect = higher value

Compound	inhibition
O=C(CCCCn1c(=O)[nH]c2ccccc2c1=O)NCc1ccc2c(c1)OCO2	4.03% (inactive)
CC(O)CNCCOc1cccc(Oc2ccccc2)c1 (configuration not stated)	95.9% (active)
Cc1ccc2nc(-c3ccc(SCC(=O)Nc4cc(C)on4)nc3)[nH]c2c1	64.8% (active)
N#C/C(=C1\CCCN1)c1nc(-c2ccccc2)cs1	4.05% (inactive)
C/C(=N\NC(=O)Cc1ccc(Cl)cc1)c1ccccn1	100% (active)
COc1ccccc1CSc1ncc(-c2ccc([N+](=O)[O-])cc2)[nH]1	76.4% (active)
Cc1ccnc(SCCn2c(N(C)Cc3ccccc3)nc3c2c(=O)n(C)c(=O)n3C)n1	34.8% (inactive)
COc1cc(OC)cc(C(=O)NCC(=O)OCc2csc(-c3ccccc3)n2)c1	34.9% (inactive)
O=C(CCC(=O)NNc1nc2ccccc2c2nc(-c3ccccc3)nn12)NCCCN1CCCC1=O	1.2% (inactive)
COC(=O)CCNc1ccc2c(c1)OCCO2	-0.44% (inactive)
CCCn1c(C(O)c2cc(OC)ccc2OC)nc2ccccc21 (configuration not stated)	19% (inactive)
CSc1ccc(CN2C(=O)NC3(CCCCCC3)C2=O)cc1	9.1% (inactive)
Brc1ccc(-c2csc(N/N=C/c3ccc4c(c3)OCO4)n2)cc1	1.9% (inactive)
O=C(NCc1nnc(SCC(=O)N2CCC(Cc3ccccc3)CC2)o1)c1ccco1	25% (inactive)
CC(C)N1CCC(NC(=O)Nc2ccccc2)CC1	-2.35% (inactive)
COCCNC(=O)CN(C(=O)CCC(=O)Nc1cc(C)on1)c1ccc(C)cc1C	2.39% (inactive)
CC(C)Cn1c(CCC(=O)O)ccc1-c1cccs1	95.5% (active)
CCOc1ccc(-c2nnc(-c3ccco3)o2)cc1	2.35% (inactive)
COc1cc2[nH]c(=S)n(Cc3ccc(F)cc3)c(=O)c2cc1OC	-5.46% (inactive)
Cn1c2ccccc2c2c(C(=O)N3CCN(c4ccc(F)cc4)CC3)cn(C3CCCC3)c(=O)c21	99.4% (active)
CN1CCN(c2ccc(S(=O)(=O)Nc3ccccc3)cc2[N+](=O)[O-])CC1	63.2% (active)
O=C(Nc1cn(-c2ccccc2)nc1-c1ccccc1)c1ccccc1	82.8% (active)
CC1COc2ccccc2N1C(=O)c1cccnc1Cl (configuration not stated)	-4% (inactive)

Compound	inhibition
CCOC(=O)CSc1nc2c(sc(=S)n2CCc2ccccc2)c(=O)n1Cc1ccco1	50.2% (active)
CCOC(=O)Cc1csc(NC(=O)CSc2nc(C)cc(=O)[nH]2)n1	-12.1% (inactive)
CN(C)CC(O)COc1ccc(C(C)(C)c2ccc(OCC(O)CN(C)C)cc2)cc1 (configuration not stated)	100% (active)
O=C(Nc1nnc(C2COc3ccccc3O2)o1)c1ccc(F)cc1 (configuration not stated)	84.8% (active)
COc1cc(-c2nnn(CC(=O)NCc3ccccc3)n2)cc(OC)c1OC	16.3% (inactive)
O=C1CCC(=O)N1c1ccc(NCCc2ccccc2F)c([N+](=O)[O-])c1	-3.12% (inactive)
CCCCC(=O)NNC(=S)NC(=O)C(c1ccccc1)c1ccccc1	22.8% (inactive)
O=C(Nc1ccccc1)Nc1nc2ccccc2s1	-0.32% (inactive)
CSc1ccccc1C(=O)NCc1ccccc1	-0.25% (inactive)
COc1ccc(/C=C/C(=O)Nc2cccnc2)cc1OC	-4.52% (inactive)
CC(=O)N1N=C(c2ccccc2)OC1c1cccnc1 (configuration not stated)	-2.61% (inactive)
CCN1CCN(C(=O)c2ccc(CN(c3ccc(C)c(C)c3)S(C)(=O)=O)cc2)CC1	3.09% (inactive)
CNC(=O)c1[nH]cnc1C(=O)N[C@@H](CC(C)C)C(=O)OCc1ccccc1	0.78% (inactive)
COc1ccc(C(=O)Nc2ccc(N3CCC(C)CC3)cc2)cc1Br	-6.43% (inactive)
C[C@@H](C(=O)N1CCNCC1)n1cc(CCC(=O)O)nn1	-3.38% (inactive)
O=C(CCNC(=O)c1ccc([N+](=O)[O-])cc1)Nc1ccccc1N1CCOCC1	7.58% (inactive)
CCOC(=O)/C(C#N)=C/c1cn(CCC(=O)O)nc1-c1ccc(Br)cc1	-8.02% (inactive)
O=C(O)c1n[nH]nc1-c1ccccc1	-4.14% (inactive)
CC(C(=O)N=Nc1c(O)n(C)c2ccc(Br)cc12)n1cnc2ccccc2c1=O (configuration not stated)	7.13% (inactive)
CCN(CC(=O)Nc1ccc(Cl)c(S(=O)(=O)N(C)C)c1)Cc1nc2ccccc2c(=O)[nH]1	-6.29% (inactive)
O=C(NNC1=NCCC1)c1cccc(S(=O)(=O)N2CCCCC2)c1	-5.29% (inactive)
CCOC(=O)N1CCN(C(=O)c2ccccc2N(Cc2ccccc2)S(=O)(=O)c2ccc(OC)cc2)CC1	43.4% (inactive)
Cc1ccc(C)c(Cn2nnc3c(=O)[nH]c(C(=O)Nc4ccc(F)cc4)nc32)c1	39% (inactive)

Compound	inhibition
CCOC(=O)C(C)n1nc(-c2ccccc2)c2ccccc2c1=O (configuration not stated)	12.5% (inactive)
Cc1ccnc2nc(C(=O)OCC(=O)N(CC(C)C)CC(C)C)nn12	4.48% (inactive)
Cc1cc(C)c(S(=O)(=O)N2CCOCC2)cc1C	0.43% (inactive)
CC(=O)NC(CC(=O)O)c1ccc(F)cc1 (configuration not stated)	-5.31% (inactive)
Cc1nc(N)c(Br)c(C)c1Br	1.28% (inactive)
CN(C)c1ccc(/C=N\S(=O)(=O)c2ccccc2)cc1	51.7% (active)
Cc1ccc(S(=O)(=O)N2CCN(S(=O)(=O)N3CCOCC3)CC2)cc1	-6.92% (inactive)
Cc1ccc(O)c(NC(=S)NC(=O)COc2ccc(Br)cc2)c1	-2.21% (inactive)
Cc1ccc(-c2cc(C(F)(F)F)n3ncc(C(=O)N4CCCCC4c4cccnc4)c3n2)cc1 (configuration not stated)	89.6% (active)
COc1ccccc1-c1nnc(SCC(=O)Nc2ccccc2)o1	2.06% (inactive)
CCc1ccc(-c2nn(-c3ccccc3)cc2CSC(=N)N)cc1	100% (active)
N#C/C(=C\c1ccc(N2CCOCC2)o1)C(=O)N1CCOCC1	39.9% (inactive)
O=C(O)c1cccc(NC(=O)c2cc(-c3cccc(Cl)c3)nc3ccccc23)c1	-4.68% (inactive)
CC(C)(C)c1ccc(C(=O)NCCC(=O)NCc2ccco2)cc1	-5.5% (inactive)
CCCNC(=O)c1ccccc1NC(=O)CSCc1ccc(OC)cc1	9.43% (inactive)
CC(=O)Nc1ccc(Nc2c3ccccc3nc3ccccc23)cc1	101% (active)
CC(=O)Nc1cccc(OCC(=O)/C=C2\N(C)c3ccccc3C2(C)C)c1	48.1% (inactive)
O=C(C(=O)N1CCc2ccccc2C1)c1c[nH]c2ccccc12	4.91% (inactive)
COc1ccc(Br)cc1/C=N/NC(=O)c1cccc(S(=O)(=O)N2CCOCC2)c1	14.1% (inactive)
CN1CCN(C(=O)CCc2ncc(C(F)(F)F)cc2Cl)CC1	-6.47% (inactive)
Nn1cnnc1N/N=C/c1cc([N+](=O)[O-])c(Cl)cc1Cl	64.3% (active)
Cc1ccc(OCC(=O)NNC(=S)NCc2ccccc2)cc1	-2.06% (inactive)
COc1ccc(CCN(C)C(=O)C2CCCN(Cc3ccc(OC)c(OC)c3)C2)cc1OC (configuration not stated)	-6.68% (inactive) and 55.5% (active)

Compound	inhibition
O=C(Cc1cccs1)Nc1nnc(C2CC2)s1	-7.6% (inactive)
O=C(c1ccc(F)cc1)N1CCC(n2nnc3ccccc32)CC1	1.08% (inactive)
O=C(Nc1nnc(Cc2ccc(Cl)cc2)s1)c1cccnc1	-10.8% (inactive)
COc1cccc(NC(=O)CC(c2ccc(OC(C)C)cc2)c2ccccc2OC)c1 (configuration not stated)	-2.29% (inactive)
Cc1ccc(CN2CCN(Cc3cn(C)nc3-c3ccccc3)CC2CCO)o1 (configuration not stated)	-3.67% (inactive)
COC(=O)C1=C(N)Oc2c(oc(CO)cc2=O)C1c1c(F)cccc1Cl (configuration not stated)	10.5% (inactive)
COCCCNC(=O)Cn1c(=O)n(Cc2ccccc2Cl)c(=O)c2cc(OC)c(OC)cc21	-3.45% (inactive)
CCCCCCCCc1c(O)nc(-n2[nH]c(C)c(CCO)c2=O)[nH]c1=O	-4.27% (inactive)
CCOC(=O)CSc1nc(C)cc2c1C(=O)OC2	3.71% (inactive)
CC(=O)NC(=S)NNC(=O)c1ccc(Br)cc1	-4.54% (inactive)
O=C(CNC(=O)c1cc2c(s1)CCC2)Nc1ccccc1Br	-6.67% (inactive)
COCCCNc1nc2c(-c3cccc(C(F)(F)F)c3)nnn2c2ccccc12	0.99% (inactive)
COc1ccc(C2C(C(=O)Nc3ccccc3OC)=C(C)Nc3nnnn32)c(OC)c1 (configuration not stated)	15.1% (inactive)
O=C(Cn1c(-c2ccccn2)nc2ccccc21)NCCN1CCOCC1	-2.96% (inactive)
Oc1ccc(Br)cc1C=Nc1ccc2[nH]ncc2c1	-4.98% (inactive)
CCOC(=O)Cn1nnnc1C	-3.4% (inactive)
Cc1ccc(S(=O)(=O)c2ccc(Cl)cc2)cc1S(=O)(=O)NC(C(=O)O)C(C)C (configuration not stated)	50.9% (active)
CCN(C(=O)c1ccc(Br)cc1)c1ccccc1	3.92% (inactive)
O=C(O)c1cnn2c(C(F)(F)F)cc(-c3ccccc3)nc12	-4.02% (inactive)
CCOC(=O)N1CCN(Cc2nc3ccc([N+](=O)[O-])cc3c(=O)n2-c2cccc(OC)c2)CC1	8.07% (inactive)
CC1CN(c2nc(-c3ccccc3)nnc2-c2ccccc2)CC(C)O1 (configuration not stated)	5.94% (inactive)
CCCOc1ccc(C2NC(=O)NC(c3ccccc3)=C2C(C)=O)cc1OCC (configuration not stated)	71.8% (active)
Oc1cccc(C2c3[nH]c4ccccc4c3CCN2Cc2cnn(-c3ccccc3)c2)c1 (configuration not stated)	-0.63% (inactive)
